These results are taken from PubChem BioAssay.

Counter-ions that a name gives are not always drawn. Activity calls are given as the source filed them.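 How the source made its calls, unless noted: active means luciferase signal above three times the same-plate solvent-only control wells; inactive means the rest.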 Peptide text beside a SMILES is read from it. * marks the point of attachment. Tfa = O=C(C(F)(F)F)*

System in one assay: not listed separately
The assay is described as follows: reducers of polyQ inclusions in PC12 cells, cell-based, NGF-treated PC12, GFPQ80 (AID 1614).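 Further: lower means fewer inclusions and 0 means no inclusions at all.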 Particulars: PC12 NGF-treated GFP-polyQ80 inclusion reduction.
Take `CC1CC2C3CCC4=CC(=O)C=CC4(C)[C@@]3(F)C(O)CC2(C)[C@@]1(O)C(=O)CO` (stereo not given in full): the inclusion score is 2. Consider `NCC1OC(OC2C(N)CC(N)C(OC3OC(CO)C(O)C(N)C3O)C2O)C(N)C(O)C1O` (stereo not given), for which the inclusion score worked out at 2. `NCCCCC(N)C(=O)NCC(=O)NC(Cc1cnc[nH]1)C(=O)NC(CCCCN)C(=O)O` (stereo not given) (H-KGHK-OH; configuration not given here) registered an inclusion score of 2. In turn, `NCC1CCC(N)C(OC2C(N)CC(N)C(OC3OC(CO)C(O)C(N)C3O)C2O)O1` (stereo not given) registered an inclusion score of 1.5. Consider `O=c1c(O)cc2c(O)oc3c(=O)c(O)cc4c3c2c1CC=4O`, for which the inclusion score is 2. Take `CC(NC(=O)C(NC(=O)OCc1ccccc1)C(C)C)C(=O)NC(CC(=O)O)C(=O)OC(F)F` (stereo not given): the inclusion score was found to be 2. The compound `COc1ccc2c(c1OC)C(=O)O[C@H]2[C@@H]1c2ccccc2CCN1C` came in with an inclusion score of 2. For `CC(=O)C1CCC2C3CC=C4CC(OS(=O)(=O)O)CC[C@]4(C)C3CC[C@]12C` (stereo not given in full), the inclusion score worked out at 2.

System in another assay: not listed separately
Description: suppressors of polyglutamine aggregation in yeast, 75Q-TubH (AID 1616). Conditions: S. cerevisiae 75Q-TubH polyglutamine aggregation suppression; stronger effect = higher value.
Take `CC1CC2C3CCC4=CC(=O)C=CC4(C)[C@@]3(F)C(O)CC2(C)[C@@]1(O)C(=O)CO` (stereo not given in full): the aggregation suppression score turned out to be 1.3. Turning to `NCC1OC(OC2C(N)CC(N)C(OC3OC(CO)C(O)C(N)C3O)C2O)C(N)C(O)C1O` (stereo not given), the aggregation suppression score is 1.28.

Consider `NCCCCC(N)C(=O)NCC(=O)NC(Cc1cnc[nH]1)C(=O)NC(CCCCN)C(=O)O` (stereo not given) (H-KGHK-OH; configuration not given here), for which the aggregation suppression score is 1.42. Consider `NCC1CCC(N)C(OC2C(N)CC(N)C(OC3OC(CO)C(O)C(N)C3O)C2O)O1` (stereo not given), for which the aggregation suppression score was determined as 1.46. Compound `O=c1c(O)cc2c(O)oc3c(=O)c(O)cc4c3c2c1CC=4O` came in with an aggregation suppression score of 0.786. On the same count and under the same terms, to `CC(NC(=O)C(NC(=O)OCc1ccccc1)C(C)C)C(=O)NC(CC(=O)O)C(=O)OC(F)F` (stereo not given) belongs 1.2; to `CC(=O)N[C@@H](Cc1c[nH]c2ccccc12)C(N)=O`, 1.53; to `COc1ccc2c(c1OC)C(=O)O[C@H]2[C@@H]1c2ccccc2CCN1C`, 19.

Turning to `CC[C@@H](C(=O)C(C)[C@@H](O)[C@H](C)CCc1ccc(C)c(O)c1C(=O)O)C1OC(CC)(C2CC[C@](O)(CC)[C@H](C)O2)C[C@@H]1C` (stereo not given in full), the aggregation suppression score was 0.948. The same measure, in the same setting: the result for `CCCCC(=O)OC1(C(=O)CO)C(C)CC2C3CCC4=CC(=O)C=CC4(C)[C@@]3(F)[C@@H](O)CC21C` (stereo not given in full) reads 1.32; that for `CC(=O)C1CCC2C3CC=C4CC(OS(=O)(=O)O)CC[C@]4(C)C3CC[C@]12C` (stereo not given in full), 0.286; that for `CC[C@@]1(O)C[C@H](OC2CC(N(C)C)C(OC3CC(O)C(OC4CCC(=O)C(C)O4)C(C)O3)C(C)O2)c2c(cc3c(c2O)C(=O)c2c(O)cccc2C3=O)[C@H]1C(=O)OC` (stereo not given in full), 0.557.

As for `C=C1C(=O)OC2C1CCC1(C)CCC=C(C)C21` (stereo not given), the aggregation suppression score worked out at 0.322.

System in the next assay: not listed separately
The assay is described as follows: liver-stage malaria parasite growth inhibition, primary screen, cell-based, HepG2, luciferase luminescence, HepG2 viability (AID 624349; in the data active means parasite load remaining mostly below about 12%, no sharp cut-off; inactive means mostly above about 10%;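 further: 100% = mean of DMSO negative control wells on the same plate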). Particulars: P. berghei liver stage in HepG2, luciferase luminescence, concentration not given here; parasite load remaining: stronger effect = lower value; viability: measured here: HepG2 viability without parasites.
As to `CC1=CC(=O)CC(C)(C)C1(O)/C=C/C(C)=C\C(=O)O` (stereo not given), the viability is 73.1% and the parasite load remaining was 91.5% (inactive). In the same order, the values of `CC(=O)N[C@@H](Cc1c[nH]c2ccccc12)C(N)=O` are 71.9% and 142% (inactive). Regarding `CC[C@@H](C(=O)C(C)[C@@H](O)[C@H](C)CCc1ccc(C)c(O)c1C(=O)O)C1OC(CC)(C2CC[C@](O)(CC)[C@H](C)O2)C[C@@H]1C` (stereo not given in full), the viability was 84.4% and the parasite load remaining is -0.43% (inactive).

The next assay deals with Mitogen-activated protein kinase 7 (Homo sapiens) (UniProt Q13164). Description: ERK5 transactivation activators in reporter cells, primary screen, cell-based, HTS (AID 1508626).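 Further: luciferase driven by Gal4-ERK5 fusion binding five Gal4 sites before minimal TATA.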 Particulars: HeLa Gal4-ERK5 transactivation, 18 h, at 5 µM, stronger effect = higher value.
Mitogen-activated protein kinase 7 (Homo sapiens), sequence (Q13164 whole entry, looked up, the tested form may be a part): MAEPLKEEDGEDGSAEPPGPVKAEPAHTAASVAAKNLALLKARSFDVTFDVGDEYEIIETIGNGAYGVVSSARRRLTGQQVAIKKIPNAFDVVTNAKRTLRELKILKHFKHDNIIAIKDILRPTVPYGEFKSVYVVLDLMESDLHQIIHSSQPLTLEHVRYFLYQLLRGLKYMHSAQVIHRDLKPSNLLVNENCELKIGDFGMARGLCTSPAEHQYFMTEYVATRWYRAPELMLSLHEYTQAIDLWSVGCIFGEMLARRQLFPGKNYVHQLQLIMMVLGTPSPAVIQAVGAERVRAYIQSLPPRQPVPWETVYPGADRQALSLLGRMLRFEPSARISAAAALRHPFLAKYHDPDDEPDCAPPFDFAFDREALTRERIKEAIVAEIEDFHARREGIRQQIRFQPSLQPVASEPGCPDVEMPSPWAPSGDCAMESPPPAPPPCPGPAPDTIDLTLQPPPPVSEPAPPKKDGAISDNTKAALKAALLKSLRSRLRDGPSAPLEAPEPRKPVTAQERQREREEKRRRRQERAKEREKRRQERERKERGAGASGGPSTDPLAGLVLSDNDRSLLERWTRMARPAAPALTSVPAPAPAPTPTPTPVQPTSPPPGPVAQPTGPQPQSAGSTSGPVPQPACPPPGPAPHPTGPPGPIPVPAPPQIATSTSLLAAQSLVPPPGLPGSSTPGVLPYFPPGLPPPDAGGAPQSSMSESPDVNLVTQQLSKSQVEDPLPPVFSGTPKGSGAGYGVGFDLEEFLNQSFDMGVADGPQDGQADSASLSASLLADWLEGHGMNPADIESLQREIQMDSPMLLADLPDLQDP
For `CC(=O)Oc1ccc2c(c1)CC[C@@H]1[C@@H]2CC[C@]2(C)[C@@H](OC(C)=O)CC[C@@H]12`, the luciferase signal is 8 AU (inactive). Take `CC(=O)O[C@H]1CC[C@]2(C)C3=C(CC[C@H]2C1(C)C)[C@@]1(C)CC[C@@H]([C@H](C)CCC=C(C)C)[C@]1(C)CC3`: the luciferase signal is 28 AU (inactive).

As for `CCCCCCCCCCCCCCC(C(=O)O)C(O)(CC(=O)OC)C(=O)O` (stereo not given), the luciferase signal is 64 AU (inactive). Consider `COc1ccc(-c2coc3cc(OC(C)=O)cc(OC(C)=O)c3c2=O)cc1`, for which the luciferase signal was 80 AU (inactive).

Turning to `CC(C)C(NC(=O)C(Cc1ccc(O)cc1)NC(=O)C(NC(=O)C(F)(F)F)C(C)C)C(=O)O` (stereo not drawn) (Tfa-Val-Tyr-Val-OH; configuration not given here), the luciferase signal is 64 AU (inactive).

Take `CC(C)CCC[C@@H](C)[C@H]1CC[C@H]2[C@@H]3C=CC4=CC(=O)CC[C@]4(C)[C@H]3CC[C@]12C`: the luciferase signal was 44 AU (inactive). On to `Cc1cccc2c3c(ccc12)C1=C(C(=O)C3=O)[C@@H](C)CO1`, for which the luciferase signal is 156 AU (inactive). As for `COC(=O)C[C@H]1C(C)(C)C(=O)[C@@H]2CC3=C4CC(=O)O[C@@H](c5ccoc5)[C@]4(C)CC[C@@H]3[C@@]1(C)C2=O`, the luciferase signal is 32 AU (inactive). Consider `C=CCSC[C@H](N)C(=O)O`, for which the luciferase signal was 44 AU (inactive). For the compound `CC1=CC(=O)CC(C)(C)C1(O)/C=C/C(C)=C\C(=O)O` (stereo not given), the luciferase signal was 48 AU (inactive). Take `CCC(=O)OCC(=O)[C@@]1(OC(=O)CC)[C@H](C)CC2C3C(Cl)CC4=CC(=O)C=C[C@]4(C)C3C(O)C[C@@]21C` (stereo not given in full): the luciferase signal is 108 AU (inactive). Take `CC[C@H](C)[C@H](N)C(=O)N1CCC[C@H]1C(=O)N[C@H](C(=O)O)[C@@H](C)CC`: the luciferase signal is 120 AU (inactive). As for `C=CCCCCCCCCCCCC(O)CC(O)CO` (stereo not given), the luciferase signal was 220 AU (active). Take `CC1C(=O)OC2CC34C5CC(C(C)(C)C)C36C(OC(=O)C6O)OC4(C(=O)O5)C21O` (stereo not given): the luciferase signal was 36 AU (inactive). In the case of `CC(=O)N[C@@H](Cc1c[nH]c2ccccc12)C(N)=O`, the luciferase signal is 80 AU (inactive). Same read-out and setting: the result for `CC(C)(O)[C@@H]1CC[C@](C)([C@H]2[C@@H](O)C[C@@]3(C)[C@@H]4C[C@H](O[C@@H]5O[C@H](CO)[C@@H](O)[C@H](O)[C@H]5O)[C@H]5C(C)(C)[C@@H](O[C@@H]6OC[C@@H](O)[C@H](O)[C@H]6O)CC[C@@]56C[C@@]46CC[C@]23C)O1` reads 52 AU (inactive); that for `COc1cc(-c2cc(=O)c3c(O)c(OC)c(OC)c(OC)c3o2)cc(OC)c1OC`, 40 AU (inactive). Still for that read-out and setting: to `CC1(C)C[C@@H]2/C(CO)=C\C=C/[C@@](C)(O)CC[C@]21O` belongs 64 AU (inactive); to `OC[C@H]1O[C@H]([S-])[C@H](O)[C@@H](O)[C@@H]1O.[Au+]`, 68 AU (inactive); to `O=S(=O)([O][Al])OC[C@H]1O[C@@](COS(=O)(=O)[O][Al])(O[C@H]2O[C@H](COS(=O)(=O)[O][Al])[C@@H](OS(=O)(=O)[O][Al])[C@H](OS(=O)(=O)[O][Al])[C@H]2OS(=O)(=O)[O][Al])[C@@H](OS(=O)(=O)[O][Al])[C@@H]1OS(=O)(=O)[O][Al]`, 84 AU (inactive).

`C=CCCCCCCCCCCCC(O)CC(O)COC(C)=O` (stereo not given): the luciferase signal was 48 AU (inactive).

With `C[C@H](CCC(=O)O)[C@H]1CC[C@H]2[C@@H]3CC[C@@H]4C[C@H](O)CC[C@]4(C)[C@H]3C=C[C@]12C`, the luciferase signal is 16 AU (inactive).

For `COC(=O)/C=C/C(C)=C\C=C\C(C)=C\C=C\C=C(C)\C=C\C=C(C)\C=C\C(=O)O`, the luciferase signal is 64 AU (inactive).

For `CO/N=C(/C(=O)N[C@@H]1C(=O)N2C(C(=O)OC(C)OC(C)=O)=C(COC(N)=O)CS[C@H]12)c1ccco1` (stereo not given in full), the luciferase signal is 120 AU (inactive). Turning to `COC(=O)C[C@H]1C(C)(C)C(=O)[C@@H]2CC3=C(CC[C@]4(C)C3=CC(=O)O[C@H]4c3ccoc3)[C@@]1(C)C2=O`, the luciferase signal was 24 AU (inactive). In the case of `CO/N=C(/C(=O)N[C@@H]1C(=O)N2C(C(=O)OCOC(=O)C(C)(C)C)=C(/C=C\c3scnc3C)CS[C@H]12)c1csc(N)n1`, the luciferase signal is 132 AU (inactive). With `O=c1c(O)c(-c2ccc(O)cc2)oc2ccccc12`, the luciferase signal was 76 AU (inactive). For `CO/N=C1\C[C@]2(C[C@@H]3C[C@@H](C/C=C(\C)C[C@@H](C)/C=C/C=C4\CO[C@@H]5[C@H](O)C(C)=C[C@@H](C(=O)O3)[C@]45O)O2)O[C@H](/C(C)=C/C(C)C)[C@H]1C`, the luciferase signal is 40 AU (inactive).
